Laboratory results as given in PubChem BioAssay AID624172 (National Center for Advancing Translational Sciences (NCATS), 2012).
The whole screen tested about 380,000 compounds, of which about 25 (0.007%) were called active. Calls come from the whole dose curve; as a rule, active = well fitted activation curve with a large enough effect; inconclusive = small, poorly fitted or top-dose-only effect; inactive = no such curve, though single readings can be large or run the other way. Only a sample is shown.

Biological target: Glucagon-like peptide 1 receptor (Homo sapiens) (UniProt P43220)
Test: qHTS of GLP-1 Receptor Agonists
Details: HEK293 GLP-1R CRE-luciferase, luminescence, 4-6 h, cells express a hypersensitive GLP-1R form; series mostly up to 45.6 µM
Text: The overall goal of this project was to develop a novel assay for discovering small molecule ligands for class B1 G protein-coupled receptors (GPCRs). Very few agonists (or inverse agonists) with generally weak activity for this entire group of physiologically important receptors are known to date. To establish proof-of-principle that this critical bottleneck can be overcome with a suitable screening approach, our studies focused on the class B1 receptor for glucagon-like peptide-1 (GLP-1R), a potential therapeutic target for diabetes and neurodegenerative disease.
The assay was developed in a "mix and measure" format using a cell-based functional readout. Toward this goal, stably transfected HEK293 cell clones were established that co-express (i) a cAMP-responsive luciferase reporter gene, and (ii) GLP-1Rs that upon ligand interaction either stimulate (agonists) or inhibit (inverse agonists) luciferase activity. In different cell lines to be used for screening, expressed GLP-1Rs are specifically optimized for high sensitivity detection of either weak agonists (hypersensitive receptor) or inverse agonists (constitutively active receptor mutant). In addition, control cell lines were developed that express either the cAMP-responsive reporter gene without recombinant GLP-1Rs (enabling initial exclusion of GLP-1R independent effects of candidate probes), or the reporter gene together with wild type GLP-1Rs (for confirmation of probe activity at this receptor), or the reporter gene in combination with the constitutively active orphan receptor GPR119 (enabling initial exclusion of GLP-1R independent inhibitory effects of candidate inverse agonists).
To that end, this assay was optimized for 1536-well format and screened against the MLSMR.
NIH Molecular Libraries Probe Production Network [MLPCN]
NIH Chemical Genomics Center [NCGC]
PI Name: Martin Beinborn, Tufts Medical Center
In a white solid 1536-well plate, 6 uL of cells are dispensed in DMEM without phenol red, 10% Nu serum, and 1% pen-strep medium. The plates are then incubated for 12 hours at 37 deg C at 5% CO2 before 23 nL of compounds are added. After a 4-6 hr incubation at37 deg C and 5% CO2, 3 uL of detection reagent are added and after a 12 min incubation at RT, a luminescent read is obtained on the ViewLux.

Glucagon-like peptide 1 receptor (Homo sapiens), sequence (P43220 whole entry, looked up): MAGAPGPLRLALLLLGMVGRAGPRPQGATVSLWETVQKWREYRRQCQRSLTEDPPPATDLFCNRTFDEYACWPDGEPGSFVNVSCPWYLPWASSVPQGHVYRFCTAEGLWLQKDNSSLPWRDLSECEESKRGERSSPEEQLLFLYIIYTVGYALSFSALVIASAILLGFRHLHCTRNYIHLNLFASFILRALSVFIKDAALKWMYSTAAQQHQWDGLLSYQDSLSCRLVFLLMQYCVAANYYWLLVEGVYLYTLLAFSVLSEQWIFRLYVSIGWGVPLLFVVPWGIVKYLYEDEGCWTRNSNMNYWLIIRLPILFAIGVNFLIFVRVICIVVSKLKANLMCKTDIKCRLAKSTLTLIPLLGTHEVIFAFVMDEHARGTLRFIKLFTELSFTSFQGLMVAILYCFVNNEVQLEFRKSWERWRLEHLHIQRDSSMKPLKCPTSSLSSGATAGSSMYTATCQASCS

Compound	outcome
CC1=Nc2cc(C(=O)N3CCC(C)CC3)ccc2Sc2ccc(Cl)cc21	inactive
Cc1cn([C@H]2CC(F)[C@@H](CO)O2)c(=O)[nH]c1=O (some centres not stated)	inactive
Cc1cccc(-n2c(=O)c3c(c4cc(C)ccc4n3C)n(CC(=O)Nc3ccccc3Cl)c2=O)c1	inactive
O=C(O)CCCCC(=O)O	inactive
Cc1ccc(CCNC(=O)Cn2c(-c3cccs3)cc3cc(F)ccc32)cc1	inactive
CC(C)(O)c1ccccc1CC[C@H](SCC1(CC(=O)O)CC1)c1cccc(/C=C/c2ccc3ccc(Cl)cc3n2)c1	inactive
CO/N=C(\C(=O)N[C@@H]1C(=O)N2C(C(=O)O)=C(Cn3nnc(C)n3)CS[C@H]12)c1csc(N)n1	inactive
COc1ccc(CCNC(=O)CCCCn2c(=O)c3ccccc3n(Cc3ccccc3C)c2=O)cc1OC	inactive
CCOc1ccc(CNCCSc2nnnn2C)cc1	inactive
CC(O)COc1ccccc1 (configuration not stated)	inactive
Cc1ccc(C(=O)Nc2ccc(OCc3cc(=O)n4c5c(sc4n3)CCCC5)cc2)cc1	inactive
COc1cc([C@@H]2c3cc4c(cc3[C@@H](O[C@@H]3O[C@@H]5CO[C@@H](C)O[C@H]5[C@H](O)[C@H]3O)[C@H]3COC(=O)[C@H]23)OCO4)cc(OC)c1OP(=O)(O)O	inactive
Cn1c(=O)c2c(nc(NCCc3ccccc3)n2Cc2ccccc2Br)n(C)c1=O	inactive
COc1ccccc1-c1ccnc2[nH]n(-c3ccccc3)c(=O)c12	inactive
CN(C)CCCn1c(-c2ccc(Cl)cc2)csc1=Nc1ccccc1	inactive
COc1cc(C[C@H]2NCCc3cc(O)c(O)cc32)cc(OC)c1OC	inactive
O=C(Nc1cccc2cccnc12)c1cccc2c(Br)cccc12	inactive
COc1ccc(CCNC(=O)CCc2c(C)nc3c(c(C)nn3-c3ccc(C)c(C)c3)c2C)c(OC)c1OC	inactive
CCn1cc(C(=O)OCC(=O)Nc2cc(C)cc(C)c2)c(=O)c2ccc(C)nc21	inactive
CN(CC(=O)Nc1ccccc1F)S(=O)(=O)c1ccc2c(c1)c(=O)n(C)c(=O)n2C	inactive
Cc1c(O)cc2c(c1C)O[C@](C)(CCC[C@H](C)CCC[C@H](C)CCCC(C)C)CC2	inactive
COc1ccc(C2(C#N)CCC(C(=O)O)CC2)cc1OC1CCCC1 (configuration not stated)	inactive
Cc1ccc(NC(=O)c2oc3ccccc3c2NC(=O)Cc2cccs2)cc1	inactive

Compound	outcome
NNc1nnc(NN)c2ccccc12	inactive
O=C(C1CCCN(S(=O)(=O)c2cccc3nonc23)C1)N1CCN(c2ccccc2F)CC1 (configuration not stated)	inactive
COc1cccc(NC(=O)N(Cc2cn(C)c3ccccc23)C2CCCCCC2)c1	inactive
COc1ccc2[nH]c3c(c2c1)CCN(C(=O)CCC1CCCC1)C3c1ccc(F)cc1 (configuration not stated)	inactive
Nc1ccccc1N	inactive
NNc1nnc(Cc2ccncc2)c2ccccc12	inactive
CC(=O)OCC(=O)[C@@]1(O)CC[C@@H]2[C@H]3CCC4=CC(=O)C=C[C@]4(C)[C@]3(F)[C@@H](O)C[C@@]21C	inactive
CCC(CC)C(=O)N1CCc2cc(OC)c(OC)cc2C1COc1ccc(F)cc1 (configuration not stated)	inactive
CCC[C@H]1C(=O)N2C(N(C)C)=Nc3ccc(C)cc3N2C1=O	inactive
C=C1C(=CC=C2CCC[C@@]3(C)[C@@H]2CC[C@H]3[C@H](C)CCCC(C)C)C[C@@H](O)C[C@@H]1O	inactive
O=C1C(c2[nH]c3ccccc3c2O)=Nc2ccccc21	inactive
CC(=O)OC[C@H]1O[C@@H](O[C@H]2[C@H](O)[C@@H](OC(=O)c3ccccc3C(=O)O)[C@H](O)O[C@@H]2COC(C)=O)[C@H](O)[C@@H](OC(=O)c2ccccc2C(=O)O)[C@@H]1O	inactive
COc1ccc(CNC(=O)c2cc3cccc(OC)c3oc2=O)cc1	inactive
O=C(C1CC1)N1CCc2cc(Br)cc(S(=O)(=O)N3CCN(c4ccccc4F)CC3)c21	inactive
O=C(O)CCC(=O)O	inactive
COc1ccc(OC)c([C@H](O)CNC(=O)CN)c1	inactive
O=C(NC1CCCCC1)c1ccc2c(c1)N(Cc1ccc(Cl)cc1)C(=O)c1ccccc1S2=O (configuration not stated)	inactive
Cc1ccc(C)c(CN2C(=O)c3ccccc3S(=O)c3ccc(C(=O)N4CCOCC4)cc32)c1 (configuration not stated)	inactive
COc1ccc(S(=O)(=O)NCCSc2nnnn2-c2ccccc2)cc1	inactive
CC(=O)OC1C([N+]2(C)CCCCC2)C[C@H]2C3CC[C@H]4C[C@H](OC(C)=O)C([N+]5(C)CCCCC5)CC4(C)C3CCC12C (some centres not stated)	inactive
CCOC(=O)Cc1cccc(-c2cc(CCCCCCc3ccc(O[C@H]4O[C@H](COC(C)=O)[C@@H](OC(C)=O)[C@H](OC(C)=O)[C@@H]4OC(C)=O)c(-c4cccc(CC(=O)OCC)c4)c3)ccc2O[C@H]2O[C@H](COC(C)=O)[C@@H](OC(C)=O)[C@H](OC(C)=O)[C@@H]2OC(C)=O)c1	inactive
O=C(CCn1c(=O)c2ccccc2n(Cc2ccc(Cl)cc2)c1=O)NCc1ccc2c(c1)OCO2	inactive
COc1ccc(-c2nc3ccccc3s2)cc1NC(=O)COc1ccccc1C	inactive

Compound	outcome
CSc1ccc(C2C(C(=O)Nc3ccccc3)=C(C)Nc3nc4ccccc4n32)cc1 (configuration not stated)	inactive
O=C(O)[C@@H](S)[C@H](S)C(=O)O	inactive
CCC(C)C1OC2(C=CC1C)CC1CC(C/C=C(/C)C(OC3CC(OC)C(OC4CC(OC)C(NC(C)=O)C(C)O4)C(C)O3)C(C)/C=C\C=C3\COC4C(O)C(C)=CC(C(=O)O1)C34O)O2 (configuration not stated)	inactive
CC1(C)OC[C@@H](COC(=O)CCc2ccc(OC[C@@H](O)CNCCNC(=O)N3CCOCC3)cc2)O1	inactive
CCc1nc2onc(C)c2c(=O)n1CC(=O)O	inactive
CC1=C(C(=O)OCC2CCCCC2)C(c2c(F)cccc2Cl)CC(=O)N1 (configuration not stated)	inactive
CCCCCn1c(CCNC(=O)c2ccc(F)cc2)nc2ccccc21	inactive
O=c1cc2nc(-c3ccccc3)nc(SCCOc3ccc(Cl)cc3)n2[nH]1	inactive
C[C@H]1C[C@H]2[C@@H]3CCC4=CC(=O)C=C[C@]4(C)[C@@H]3C(=O)C[C@]2(C)[C@@]1(O)C(=O)CO	inactive
COc1cc2c(cc1OC)CC(=O)N(CCCN(C)C[C@H]1Cc3cc(OC)c(OC)cc31)CC2	inactive
COc1cccc(CNC(=O)c2ccc3c(Cl)c4c(nc3c2)CCCC4)c1	inactive
COc1cccc(C(=O)NC2(C(F)(F)F)C(=O)Nc3c2c(=O)[nH]c(=O)n3-c2ccc(C)cc2)c1 (configuration not stated)	inactive
Cc1ccc(C)c(N2CCN(C(=O)CN3C(=O)COc4ccc(S(=O)(=O)N5CCCCCC5)cc43)CC2)c1	inactive
CCn1cc(C(=O)N(C)Cc2ccccc2)c(=O)c2cc(S(=O)(=O)N3CCCCCC3)ccc21	inactive
Cc1cccc(Cc2c(C)nc3nc(SCc4ccccc4Cl)nn3c2C)c1	inactive
Oc1ccccc1-c1nc2ccc(Cl)cn2c1Nc1ccc2c(c1)OCCO2	inactive
COc1cc(C(=O)Nc2ccc(OCc3cc(=O)n4cc(C)sc4n3)cc2)cc(OC)c1OC	inactive
COc1ccc(NC(=O)C2CCCN(S(=O)(=O)c3cccc4nonc34)C2)cc1Cl (configuration not stated)	inactive
CCC(C)[C@@H](N)C(=O)O (some centres not stated)	inactive
CCCc1c2oc(C(=O)O)cc(=O)c2cc2c(=O)cc(C(=O)O)n(CC)c12	inactive
CCCCCCCCCCCCCCCCO	inactive
O=S(O)CNc1ccc(S(=O)(=O)c2ccc(NCS(=O)O)cc2)cc1	inactive
CCCN(CC)[C@@H](CC)C(=O)Nc1c(C)cccc1C	inactive

Compound	outcome
CN1CC(O)c2cc(N=NC(N)=O)c(O)cc21 (configuration not stated)	inactive
O=C(Cn1nc(C(F)(F)F)c2c1CCCC2)Nc1ccc(Cl)cc1	inactive
CCOc1ccc(OCC)c(NC(=O)CN(c2ccc(C)cc2)S(=O)(=O)c2c(C)n[nH]c2C)c1	inactive
CCOC(=O)c1ccc(NC2=CC(c3ccc(OCC)cc3)N(c3ccc(C(=O)OCC)cc3)C2=O)cc1 (configuration not stated)	inactive
CN(Cc1ccccc1)c1ncnc2onc(-c3ccc(F)cc3)c12	inactive
O=C(Nc1ccc(O)cc1)c1ccccc1O	inactive
O=P(O)(O)OC[C@H](O)CO	inactive
COc1cccc(NC(=O)C2CCN(c3cc(C)nc4c(-c5ccc(Cl)cc5)c(C)nn34)CC2)c1	inactive
COC(=O)CC1Oc2ccccc2-n2cc(-c3ccccc3)nc21 (configuration not stated)	inactive
CCOC(=O)c1cccc(NS(=O)(=O)c2cn(C)c(C)n2)c1	inactive
CCOc1ccc(N(CC)C(=O)C2CCN(S(=O)(=O)c3cccc4nonc34)CC2)cc1	inactive
COc1ccnc(C[S@@](=O)[C@@H]2Nc3ccc(OC(F)F)cc3N2)c1OC	inactive
O=C(Nc1c(-c2ccc(F)cc2)nc2ccccn12)c1cccc(F)c1	inactive
CC1(C)OC2CO[C@]3(COS(N)(=O)=O)OC(C)(C)OC3C2O1 (some centres not stated)	inactive
COC(=O)c1scc(-c2ccccc2)c1S(=O)(=O)Nc1ccccc1	inactive
COc1ccc(C)cc1NC(=O)C(=O)NCCc1sc(-c2cccc(C)c2)nc1C	inactive
COc1ccc(-c2noc(CCC(=O)N(C)c3ccccc3C)n2)cc1	inactive
C/C=C/C=N/NC(=O)c1ccncc1	inactive
COc1ccc2cc(CNc3ccc(OC)c(OC)c3)c(=O)n(CC(=O)Nc3ccccc3F)c2c1	inactive
COc1cc2[nH]c(C)c(CCN3CCN(c4ccccc4)CC3)c2cc1OC	inactive
COC(=O)C1=C(c2ccccc2)c2ccccc2S(=O)(=O)N1CC(=O)Nc1ccccc1C(F)(F)F	inactive
COc1cc(C(CC(=O)NCCC(C)C)N2Cc3ccccc3C2=O)cc(OC)c1OC (configuration not stated)	inactive
CC1(C)[C@H](O[C@H]2O[C@H](C(=O)O)[C@@H](O)[C@H](O)[C@H]2O[C@@H]2O[C@H](C(=O)O)[C@@H](O)[C@H](O)[C@H]2O)CC[C@@]2(C)[C@H]1CC[C@]1(C)[C@H]2C(=O)C=C2[C@H]3C[C@@](C)(C(=O)O)CC[C@]3(C)CC[C@]21C	inactive
